# From PubChem
# An excerpt weighted towards active compounds, which were near 3.5% of everything screened.
# GPR151 ag: activators of human GPR151 | PathHunter beta-arrestin GPR151 cells, luminescence | activation, % at 11.2 µM | 1% of 650,000 active; in the data active = activation above about 4.9%;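 note: 0% = median of compound wells and 100% = cells with positive control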
# MITF inh: inhibitors of human MITF; 0.91% of 650,000 active; O75030; AID 1259374; inhibition, % at 2.6 µM; AlphaScreen MITF homodimerization, bead proximity signal; in the data active = inhibition above about 50%;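 note: 0% = vehicle wells with protein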
# TEAD-YAP inh: TEAD-YAP interaction inhibition; HEK-TIYL cells, TEAD-Gal4/YAP UAS-luciferase luminescence; inhibition, % at 9.12 µM; 1.4% of 640,000 active; AID 1259422; in the data active = inhibition above about 32%;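 note: 0% = median of test compound wells and 100% = reference inhibitor wells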
# FBW7 act: human FBW7 E3 ligase activation, primary screen; AID 1259310; normalized activity (activation), % at 26.1 µM; Q969H0; 0.13% of 650,000 active; AlphaScreen FBW7–phospho-cyclin E peptide binding, activator screen; in the data active = normalized activity above about 1.9%;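 note: purified mutant Fbw7 with reduced substrate affinity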
# Target sequence (Q969H0 whole entry, looked up): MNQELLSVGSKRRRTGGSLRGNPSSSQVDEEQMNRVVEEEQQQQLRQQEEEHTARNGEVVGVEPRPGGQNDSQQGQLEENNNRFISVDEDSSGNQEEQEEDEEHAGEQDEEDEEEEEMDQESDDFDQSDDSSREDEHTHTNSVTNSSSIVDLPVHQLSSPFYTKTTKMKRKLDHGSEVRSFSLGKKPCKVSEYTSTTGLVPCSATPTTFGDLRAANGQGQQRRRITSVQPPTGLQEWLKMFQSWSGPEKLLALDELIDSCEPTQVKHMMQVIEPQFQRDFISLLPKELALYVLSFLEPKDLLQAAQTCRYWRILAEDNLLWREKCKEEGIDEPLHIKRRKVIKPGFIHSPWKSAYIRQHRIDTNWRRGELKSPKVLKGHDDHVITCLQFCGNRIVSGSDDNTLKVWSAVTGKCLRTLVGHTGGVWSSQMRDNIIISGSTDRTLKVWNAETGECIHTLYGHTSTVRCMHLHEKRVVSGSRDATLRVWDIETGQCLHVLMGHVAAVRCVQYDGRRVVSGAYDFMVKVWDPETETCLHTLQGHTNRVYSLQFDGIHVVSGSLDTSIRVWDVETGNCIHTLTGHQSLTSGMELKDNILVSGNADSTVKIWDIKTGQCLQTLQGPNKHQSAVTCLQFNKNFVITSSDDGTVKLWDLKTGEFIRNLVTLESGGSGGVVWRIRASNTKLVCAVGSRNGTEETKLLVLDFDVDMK
# GPR151 conf act: confirmation of human GPR151 activators; activation, % at 11.2 µM; shares compounds with GPR151 ag; 6,700 tested, under 10 active; GPR151 PathHunter beta-arrestin cells, luminescence, 90 min; % of EA-reagent control over plate median;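 active = mean percent activation across replicates above the confirmation screen cutoff of 4.91%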
# GPR119 ag: activates human GPR119 in a GPR151 counter-screen. shares compounds with GPR151 ag. GPR119 PathHunter beta-arrestin cells, luminescence, 90 min; 0 = compound-well median, 100 = enzyme-acceptor control. activation, % at 11.2 µM. 0.3% of 6,700 active;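 active = mean percent activation in the counterscreen above 29.09%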;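 note: counterscreen on off-target GPR119 to flag nonselective hits from the GPR151 activator screen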
# * = called active by the depositor; / = no result shown; ! = not active in a repeat.
SMILES,GPR151 ag,MITF inh,TEAD-YAP inh,FBW7 act,GPR151 conf act,GPR119 ag
COc1ccccc1N1CCN(C(=O)CSc2nc3ccccc3[nH]2)CC1,6.0*,9.5,8.6,0.0,0.1,1.9
CC(=O)NNc1ccc(Cl)c(Cl)c1,-0.8,2.7,-6.1,0.2,/,/
COCCC(=O)Nc1ccc2c(c1)CN(C(=O)c1ccc(CSC)o1)CC2,9.4*,17.3,-14.3,0.4,0.0,2.2
CCCCOC(=O)c1cccc(NC(=O)CCCCCN2C(=O)c3ccccc3C2=O)c1,0.1,-15.2,7.7,0.1,/,/
Cc1ccc(OCC(=O)Nc2ccc(O)cc2C(=O)O)cc1C,0.0,8.9,-10.8,0.0,/,/
COc1ccc(OC)c(NC(=O)c2ccc(C)c(Br)c2)c1,7.9*,2.2,-21.4,0.3,-0.4,-10.0
Cc1cccnc1NS(=O)(=O)c1ccc(CN2C(=O)c3cccnc3C2=O)cc1,6.0*,9.6,-2.5,-0.1,-0.2,2.0
COc1ccc(C(=O)NN2C(=O)c3ccccc3C2=O)cc1I,5.1*,7.4,9.4,0.1,-0.2,7.9
COc1ccc(CNS(=O)(=O)c2ccc3[nH]c(=O)ccc3c2)cc1,6.6*,8.2,3.3,0.1,0.1,-5.7
Cc1cccc2cc3c(nc12)OC(C)C(=O)N(Cc1cccnc1)C3 (centres undefined),0.2,-1.9,1.0,0.0,/,/
Fc1ccccc1-c1nn2c(Cc3ccccc3)nnc2s1,8.2*,-3.4,4.2,-0.2,0.1,-1.5
COC(=O)c1ccccc1OCCOc1ccccc1C(=O)OC,5.6*,8.7,-10.9,0.6,0.2,11.4
COc1ccc(CNc2nc(Nc3ccc(N4CCOCC4)cc3)nc3cc(OC)c(OC)cc23)cc1,-0.1,7.5,-7.6,-0.1,/,/
COc1ccc(CCn2c(=O)[nH]c3cc(C(=O)NCc4ccco4)ccc3c2=O)cc1OC,6.1*,8.8,2.9,0.2,-0.4,-3.7
O=S(=O)(NCC(c1ccco1)N1CCc2ccccc21)c1ccc(F)cc1 (centres undefined),9.1*,3.3,4.0,-0.1,-0.6,-8.3
COc1cc(S(=O)(=O)N2CCN(c3ccc(C)c(C)c3)CC2)ccc1F,5.9*,-0.8,-2.9,0.0,2.3,3.5
Cc1nc(C(=O)N2CCc3nnc(C(NC(=O)c4ccoc4)C(C)C)n3CC2)cs1 (centres undefined),-0.2,20.3,3.6,0.1,/,/
CC(Oc1c(Cl)cccc1Cl)C1=NCCN1 (centres undefined),4.9*!,-1.1,7.2,0.6,-0.4,2.4
COc1ccc(C(=O)Nc2ccc(C(=O)NCCc3ccccc3)cc2)cc1,5.2*,9.5,-6.2,0.1,0.1,-4.3
Cc1ccc(/C=C2/SC(=S)N(CC(=O)Nc3ccccc3O)C2=O)cc1,7.3*,7.6,-2.8,-0.1,1.2,-4.5
COc1ccc(C(=O)Nc2cc(Cl)ccc2C(=O)O)cc1,-1.4,15.5,5.9,0.1,/,/
CCOc1cc(/C=C2/C(=N)N3N=C(CC)SC3=NC2=O)ccc1OCCOc1cc(C)cc(C)c1,1.7,-7.4,5.8,-0.1,/,/
CCOc1ccccc1C(=O)NNC(=O)c1cc2cc(Br)ccc2oc1=O,1.4,1.2,-8.2,0.2,/,/
CCOC(=O)c1ccc(NC(=O)C2CC(=O)NC(=Nc3ccccc3)S2)cc1 (centres undefined),0.9,-1.1,3.3,0.2,/,/
O=S(=O)(CCOc1ccccc1)N1CCN(c2ncccn2)CC1,6.2*,1.3,2.3,0.0,-0.4,-3.6
SMILES,GPR151 ag,MITF inh,TEAD-YAP inh,FBW7 act,GPR151 conf act,GPR119 ag
CC(=O)c1cccc(NC(=O)CC2S\C(=N/N=C/C=C/c3ccccc3)NC2=O)c1 (centres undefined),9.3*,8.4,-2.4,-0.2,1.9,11.8
c1ccc(COC2CCCN(Cc3nc(-c4cccs4)no3)C2)nc1 (centres undefined),0.3,-8.6,5.4,-0.1,/,/
Cc1c(C(=O)NC(=S)Nc2cccc(C(=O)O)c2)cccc1[N+](=O)[O-],-0.8,3.7,8.9,0.0,/,/
O=C(Nc1nnc(SCc2cccc(F)c2)s1)C1CC1,12.1*,11.0,-4.0,-0.1,0.8,4.3
O=C(Nc1ccccc1Cl)c1noc2c1COc1ccccc1-2,-0.4,3.9,-1.8,0.0,/,/
O=C(CN1C(=O)c2ccccc2C1=O)NNC(=O)c1cc2c(s1)CCCC2,0.2,-3.6,-7.8,0.0,/,/
CC(=O)Nc1ccc(S(=O)(=O)Nc2sc3c(c2C(N)=O)CCC(C)C3)cc1 (centres undefined),-0.9,3.5,5.5,0.0,/,/
CC1(C)Cc2nc(NCc3ccccc3)c(C#N)cc2CO1,0.3,10.8,-5.8,0.1,/,/
CN(C)c1ccc(NC2CC(=O)N(c3ccc(F)cc3)C2=O)cc1 (centres undefined),0.1,1.4,-5.5,0.0,/,/
CCN(CC)C(=O)C1=CC2([N+](=O)[O-])CN(CC(=O)O)CC([N+](=O)[O-])(C1)C2 (centres undefined),2.1,8.7,-1.2,0.1,/,/
CC(=O)NS(=O)(=O)c1ccc(NC(=O)COc2ccc([N+](=O)[O-])cc2)cc1,6.1*,0.2,13.6,0.2,-0.1,0.9
CSc1nc2ccc(NC(=O)Cn3cnc4ccccc4c3=O)cc2s1,5.9*,7.0,7.1,0.1,2.4,3.0
COCCn1c(=S)[nH]c2cc(C(=O)NC(C)C)ccc2c1=O,1.7,4.9,-4.3,-0.1,/,/
NC(=O)C1CCN(C(=O)CSCc2c(Cl)cccc2Cl)CC1,6.1*,-11.0,1.6,-0.2,0.3,-3.1
O=C(NCc1ccccc1)c1ccc(OCc2ccccc2)cc1,-1.2,-5.5,4.8,0.1,/,/
O=C(COc1ccccc1)NCC(=O)OCC(=O)c1ccc2c(c1)NC(=O)CO2,0.1,1.7,-7.2,-0.1,/,/
Cc1oc(-c2cccc(Cl)c2)nc1COC(=O)c1nnn(-c2cccc(F)c2)c1C,6.0*,-11.9,-1.4,-0.1,-1.0,-11.8
Nc1nc2cc3sc(N)nc3cc2s1,-0.3,-3.9,-11.3,0.0,/,/
OC(c1cccnc1)c1ccc2c(c1)CN(C1CCN(CCc3ccccc3)CC1)CCO2 (centres undefined),-0.6,9.3,5.3,0.7,/,/
O=C(COc1ccc(Cl)cc1)NCCCS(=O)(=O)N1CCN(c2ncccn2)CC1,7.5*,1.6,-8.7,0.1,0.7,0.1
CCc1cc2c(cc3c(=O)n(CC(=O)NCc4ccccc4Br)ncn32)s1,6.4*,-8.0,5.6,0.5,2.6,11.4
CCCn1cnc2cc(NCc3cc(OC)c(OC)c(OC)c3)ccc21,0.3,-6.6,-14.5,-0.1,/,/
COc1ccc(-c2noc(CN(C)CCOc3ccccc3)n2)c(OC)c1OC,-0.5,3.0,-10.8,0.1,/,/
CC(NC(=O)CCl)c1ccc(F)cc1F (centres undefined),5.2*,2.8,17.4,-0.1,0.6,-1.2
